From PubChem
The list is not random: actives were taken first. Their share in the collection is about 28%.
CYP2C9 inhib: human CYP2C9 inhibition | CYP2C9 Supersomes, luciferin-H conversion, luminescence | inhibition, % at 5 µM | 96,000 tested, 20% active;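 active = blocking of liver enzyme CYP2C9 beyond about 50% at 5 µM, limit read from the data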
Target sequence (P11712 whole entry, looked up): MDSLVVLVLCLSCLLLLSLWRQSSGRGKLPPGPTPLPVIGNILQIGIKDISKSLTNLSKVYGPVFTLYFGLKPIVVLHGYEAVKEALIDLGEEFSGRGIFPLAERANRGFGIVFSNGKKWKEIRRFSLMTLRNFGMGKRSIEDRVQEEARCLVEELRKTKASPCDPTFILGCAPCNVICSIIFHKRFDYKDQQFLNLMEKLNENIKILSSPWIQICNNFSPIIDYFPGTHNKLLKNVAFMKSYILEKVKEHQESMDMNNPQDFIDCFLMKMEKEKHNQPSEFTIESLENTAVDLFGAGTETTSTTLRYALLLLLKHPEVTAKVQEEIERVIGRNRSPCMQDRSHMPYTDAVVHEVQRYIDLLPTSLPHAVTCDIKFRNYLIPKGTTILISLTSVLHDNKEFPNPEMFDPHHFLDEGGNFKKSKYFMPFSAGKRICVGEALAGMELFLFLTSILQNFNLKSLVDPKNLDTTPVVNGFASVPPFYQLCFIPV
CYP2C9 act: CYP2C9 (human) activation; 96,000 tested, 1.4% active; AID 1024; activation factor at 5 µM; recombinant CYP2C9, luciferin-H conversion, luminescence; hits give high values; factor 1 = untreated enzyme, 0 = blocked; P11712;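 active = activation factor of 2 or more for CYP2C9 at a 5 µM dose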;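 note: 0 = sulfaphenazole-blocked wells and 1 = vehicle-only wells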
CYP2C19 activ: cytochrome P450 2C19 (human) activation; activation factor at 5 µM; 96,000 tested, under 10 active; recombinant CYP2C19, luciferin-H EGE luminescence; hits give high values; 0 = fully inhibited enzyme, 1 = untreated enzyme; P33261;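 active = activation factor of at least 2 at 5 µM in the primary screen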;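 note: 0 = wells with 2.5 mM tranylcypromine and 1 = vehicle-only wells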
CD11b adhes enh: CD11b/CD18-fibrinogen binding enhancement | P05107+P11215 | K562 CD11b/CD18 adhesion to fibrinogen, ATPlite luminescence | activation, % at 10 µM | 93,000 tested, 0.07% active | AID 1499;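 active = 10 µM primary screen giving 50% or more activity, confirmed by 40% or more on retest at that dose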
CD11b adhes inh: inhibitors of human CD11b/CD18 binding to fibrinogen; P05107+P11215; K562 CD11b/CD18 adhesion to fibrinogen, ATPlite luminescence; Mn2+ added to activate the integrin; inhibition, % at 10 µM; 93,000 tested, 0.54% active; AID 1497;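 active = primary inhibition of 50% or more at 10 µM, then 40% or more on retest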
CYP2C19 inh: inhibitors of human CYP2C19 | P33261 | CYP2C19 Supersomes, luciferin-H EGE luminescence, 30 min | inhibition, % at 5 µM | 96,000 tested, 21% active;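 active = CYP2C19 inhibition above a set limit at 5 µM in the primary screen, cut at about 50% in these data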;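 note: plate controls were negative control wells for no effect and 2.5 mM tranylcypromine positive control for full effect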
An asterisk follows results filed as active; x = not tested or not shown.

SMILES	CYP2C9 inhib	CYP2C9 act	CYP2C19 activ	CD11b adhes enh	CD11b adhes inh	CYP2C19 inh
COc1ccccc1CNC(=O)CCN1C(=O)COc2ccc(C)cc21	10	0.9	0.4	5	-11	62*
CCOC(=O)N1CCN(C(=S)Nc2cc(OC)c(OC)cc2C(=O)OC)CC1	2	1	0	x	x	98*
COCCCNC(NC(=O)c1ccc(Br)cc1)C(Cl)(Cl)Cl (centres undefined)	x	x	x	0	14	x
COc1ccc(C(=O)N2CCN(S(=O)(=O)N3CCOCC3)CC2)cc1OC	-14	1.1	1.1	0	-14	-10
COc1cccc(OC)c1/C(O)=C(\C#N)c1nc2ccccc2[nH]1	24	0.8	0.4	-1	24	58*
Cc1ccc2c(c1)N(CCC(=O)NCCN1CCOCC1)C(=O)CO2	0	1	1.1	-5	-4	-5
CCOc1ccc(N2CC(C(=O)NCCN3C(=O)S/C(=C\c4ccc(OC)cc4)C3=O)CC2=O)cc1 (centres undefined)	x	x	x	1	-7	x
Cc1ccccc1NC(=O)CSc1nc(COc2ccccc2)nc2ccccc12	95*	0.1	0.2	x	x	76*
O=C(CCN1C(=O)C2C3C=CC(C4CC34)C2C1=O)Oc1cccc2cccnc12 (centres undefined)	-2	1	0.9	-2	-2	15
Cc1cc(-c2ccccc2)c(C#N)c(SCC(N)=O)n1	-198	3*	0.6	4	-3	41
COc1cc2c(C(=O)N3CCN(c4cccc(Cl)c4)CC3)cn(C)c(=O)c2cc1OC	42	0.6	0.8	2	-11	21
COC(=O)c1sc(S(=O)(=O)NCc2ccccc2)c(C(=O)OC)c1C	60*	0.4	0.2	-1	1	83*
O=C(CSCCNS(=O)(=O)c1ccccc1)Nc1ccccc1	50	0.5	0.1	-4	-10	92*
COc1ccccc1OCc1nc2ccccc2[nH]1	26	0.7	0.3	x	x	74*
COC(=O)c1cc(=O)nc2sc(-c3ccc(F)cc3)nn12	0	1	1.1	-4	-11	-9
COc1cc(CNCCSc2nnnn2C)cc(Br)c1OCc1ccc(F)cc1	18	0.8	0.2	2	24	76*
Cc1cc(C)c2c(N=CN(C)C)c(C(=O)N3CCN(c4ncccn4)CC3)sc2n1	69*	0.3	0.6	6	-3	37
O=C(CC1Oc2ccc(Cl)cc2NC1=O)NC1CCCCCC1 (centres undefined)	-27	1.3	1	3	-8	1
O=C1c2cccc3c(O)ccc(c23)C(=O)N1Cc1ccccc1	-51	1.5	0.4	-3	66*	64*
Cc1ccc(C(=O)c2coc3cc([N+](=O)[O-])c(O)c([N+](=O)[O-])c23)cc1	x	x	x	-7	78	x
CN1C(=O)C2(C(C#N)=C(N)Oc3c2oc(CO)cc3=O)c2ccccc21 (centres undefined)	-7	1.1	1.1	5	-3	-12
COc1cc(OC)cc(C(=O)N2CCN(c3ncccn3)CC2)c1	31	0.7	0.6	-1	-9	44
O=C(Nc1c(F)c(F)c(F)c(F)c1F)NC1CCCCC1	-3	1	0.7	-6	-6	34
COC(=O)COC(=O)CC(CC(N)=O)c1ccccc1 (centres undefined)	5	1	0.8	-2	0	18
CC(=O)c1ccc(NC(=O)C2CCCN2S(=O)(=O)c2ccc(F)cc2)cc1 (centres undefined)	74*	0.3	0.3	0	-15	66*
SMILES	CYP2C9 inhib	CYP2C9 act	CYP2C19 activ	CD11b adhes enh	CD11b adhes inh	CYP2C19 inh
CCn1cc(C(=O)NCC2CCCO2)c(=O)c2cc(S(=O)(=O)N3CCCCCC3)ccc21 (centres undefined)	57*	0.4	0.8	-2	8	18
COC(=O)[C@@H](NC(=O)Nc1ccc(OC)cc1)C(C)C	19	0.8	0.8	1	-16	25
CC(NC(=O)COC(=O)CCNC(=O)c1ccco1)C12CC3CC(CC(C3)C1)C2 (centres undefined)	56*	0.4	0.5	0	2	51*
CCCC(=O)N(CCc1ccc(OC)cc1)Cc1nc2ccccc2c(=O)[nH]1	20	0.8	0.7	-4	8	31
Cc1ccc(Cl)cc1N1CCN(C(=O)CN2C(=O)c3cccc4cccc2c34)CC1	-103	2*	0.8	5	-11	22
COc1ccc(C(=O)Cn2nnc(-c3ccccc3NC(=O)c3ccco3)n2)cc1	17	0.8	0.9	-2	10	10
CCn1c(-c2ccc(F)cc2)n[nH]c1=S	17	0.8	0.8	3	0	18
CCN(C(=O)c1ccccc1Cl)c1ccccc1	4	1	0.4	2	-8	62*
O=C(N/N=C\c1cc(Cl)ccc1O)c1ccc(S(=O)(=O)N2CCCCC2)cc1	x	x	x	63	-11	x
CCOc1ccccc1NC(=O)N1CCCC1C(=O)Nc1ccc(NC(C)=O)cc1 (centres undefined)	21	0.8	0.9	-3	3	7
Cc1ccccc1NC(=S)N(C)C1(c2ccccc2Cl)CCCCC1=O (centres undefined)	16	0.8	0.3	x	x	69*
CN1CCN(c2nc3c(c(=O)n(C)c(=O)n3C)n2CC(=O)C23CC4CC(CC(C4)C2)C3)CC1	-21	1.2	1.1	-5	9	-11
CCCCOc1ccccc1NC(=O)CC1SC(=NCC)N(CC)C1=O (centres undefined)	-14	1.1	0.3	-2	-2	69*
NNC(=O)CN1C(c2ccc(Cl)cc2)=Nc2ccc(Br)cc2C1c1ccccc1 (centres undefined)	58*	0.4	0.5	2	-5	47
O=C(CCNS(=O)(=O)c1ccc(Br)s1)Nc1ccc(Cl)cc1	-100	2*	0.6	1	8	42
Cc1ccc(S(=O)(=O)N2CCN(C(=O)C3=COCCO3)CC2)cc1C	3	1	0	-2	-36	97*
COCCCn1c(SCC(=O)NC2CCCCC2)nnc1-c1ccncc1	-7	1.1	0.6	0	-8	38
Cc1ccc(C(=O)OCc2nnc(-c3ccccc3)o2)o1	42	0.6	0.2	-2	2	80*
Cc1cc(Nc2ccccc2)nc(NCc2ccccc2)n1	x	x	x	-10	100	x
O=C(CN1C(=O)CSC1=O)Nc1ccccc1F	11	0.9	1	-4	1	1
Cc1cccc(NC(=O)c2cc(NC(=O)C3CC=CCC3C(=O)O)ccc2N2CCOCC2)c1 (centres undefined)	-1	1	1	x	x	3
FC(F)(F)c1cnc(Oc2ccc(-c3nnco3)cc2)c(Cl)c1	24	0.8	0.8	-1	-2	23
CCOC(=O)c1c(NC(C)=O)sc2c(OC(C)=O)cccc12	-14	1.1	1.1	0	0	-14
CCOC(=O)NC1(C(F)(F)F)C(=O)N(Cc2ccccn2)C2=C1C(=O)CC(C)(C)C2 (centres undefined)	-10	1.1	0.9	-1	-5	14
COc1ccc(N=c2oc3c(OC)cccc3cc2C(=O)NCc2ccco2)c(OC)c1	54*	0.5	0.7	49	1	30
CC1CC(C)(C)N(C(=O)CSc2ccc(-c3ccc(F)cc3)nn2)c2ccccc21 (centres undefined)	58*	0.4	0.5	x	x	49
